BoNT-F LC inh: blocks Botulinum neurotoxin F light chain protease; Multiplex microsphere protease cleavage assay, flow cytometry; inhibition, % at 10 µM; actives 0.22% (n = 360,000); AID 588497; in the data active means inhibition above about 35%, passing the limit was not always enough; inconclusive means no clear call, values can overlap the other calls
Anthrax LF inh2: inhibitors of Bacillus anthracis lethal factor protease | P15917 | inhibition, % at 10 µM | actives 0.12% (n = 360,000) | multiplex microsphere protease cleavage assay, LF
Target sequence (P15917 whole entry, looked up): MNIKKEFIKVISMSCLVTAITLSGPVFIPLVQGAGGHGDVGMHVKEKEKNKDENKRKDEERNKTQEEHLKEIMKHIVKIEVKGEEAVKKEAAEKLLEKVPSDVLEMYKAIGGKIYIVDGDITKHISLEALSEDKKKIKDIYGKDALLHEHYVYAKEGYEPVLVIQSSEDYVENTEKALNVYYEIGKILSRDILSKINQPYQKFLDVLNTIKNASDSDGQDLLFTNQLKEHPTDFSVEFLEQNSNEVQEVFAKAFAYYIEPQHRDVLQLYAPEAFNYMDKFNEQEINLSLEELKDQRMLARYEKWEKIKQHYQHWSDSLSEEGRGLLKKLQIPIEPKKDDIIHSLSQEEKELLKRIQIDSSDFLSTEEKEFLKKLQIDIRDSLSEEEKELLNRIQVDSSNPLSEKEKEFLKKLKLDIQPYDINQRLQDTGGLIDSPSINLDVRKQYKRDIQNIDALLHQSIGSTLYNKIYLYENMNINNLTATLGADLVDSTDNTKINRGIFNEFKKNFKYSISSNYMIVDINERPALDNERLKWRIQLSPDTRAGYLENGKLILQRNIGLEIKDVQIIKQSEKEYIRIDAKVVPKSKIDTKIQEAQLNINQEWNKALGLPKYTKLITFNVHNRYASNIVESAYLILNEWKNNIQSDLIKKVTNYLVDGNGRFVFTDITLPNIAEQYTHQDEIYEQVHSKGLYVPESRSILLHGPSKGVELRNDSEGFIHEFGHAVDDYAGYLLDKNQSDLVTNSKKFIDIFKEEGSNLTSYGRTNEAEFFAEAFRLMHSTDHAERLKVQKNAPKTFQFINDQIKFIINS
BoNT-A LC inh2: BoNT A light chain protease inhibition; multiplex microsphere protease substrate cleavage, flow cytometry; inhibition, % at 10 µM; actives 0.17% (n = 360,000)
Bead autofluor: counter-screen for toxin protease inhibitors: compound fluorescence | compound autofluorescence counterscreen, microsphere flow cytometry; hits give high values | fluorescence intensity (concentration not given with the values) | actives 3.1% (n = 360,000); in the data active means fluorescence intensity above about 16000; inconclusive means no clear call, values can overlap the other calls
A number is an active result; i = inactive; ? = inconclusive; ! = a repeat was not active. Hits are enriched below; roughly 3.5% of the tested compounds scored in any of these assays. Unless noted, no stated cut-off is given here; in the data, active means inhibition above about 30%; inconclusive means no clear call, values can overlap the other calls; inactive means below that.

SMILES	BoNT-F LC inh	Anthrax LF inh2	BoNT-A LC inh2	Bead autofluor
Cc1cc(O)ccc1C1(c2ccc(O)cc2C)OC(=O)c2ccccc21	i	i	i	i
Cc1ccccc1NC(=O)/C(C#N)=C\c1cccnc1	i	i	?	17365
Cc1ccc([C@H]2C[C@@H](n3cc(-c4ccc(F)cc4)nn3)[C@H](O)CN2C(=O)C2CCCCC2)cc1	i	i	i	i
COC(=O)c1cn(C)c2ccc(S(=O)(=O)N3CCCC3)cc2c1=O	i	i	i	20045
COc1ccc(Cl)cc1NC(=O)CCCn1c(=O)c2cccn2c2cccnc21	i	i	i	i
CCCc1cc(=O)[nH]c(SCC(N)=O)n1	?	i	i	i
CN(Cc1ccccc1)C(=O)CSc1nc2ccccc2c(=O)n1Cc1ccco1	i	i	i	i
CCOc1ccc(OCc2cccc(C(=O)O)c2)cc1	i	i	i	22901
O=C(Nc1ccc(Cl)cn1)c1cccc(S(=O)(=O)N2CCOCC2)c1	i	i	i	20815
CCN1CCN(C(=O)Nc2cccc3ccccc23)CC1	i	i	i	i
COC(=O)c1c(NC(=O)CSc2nnnn2-c2ccccc2)sc2c1CCC(C(C)(C)C)C2 (configuration not stated)	i	i	i	23374
Cc1cc(C(F)(F)F)nc(SCC(=O)c2cccc([N+](=O)[O-])c2)n1	i	i	i	17551
CSCCC(NC(=O)c1ccccc1)C(=O)NCCCn1nc(C)cc1C (configuration not stated)	i	i	i	i
COc1cccc(/C=N/n2c(=S)n(C)c3cc(C)c(C)cc32)c1OC	i	i	?	22389
O=C(c1ccc2c(c1)OCCO2)N1CCN(c2ccccn2)CC1	i	i	i	17835
COc1cc(NC(=O)Cn2c(-c3cncs3)nc3ccccc32)cc(OC)c1OC	i	i	?	21248
CCN(CC)c1ccc(/C=C/[N+](=O)[O-])cc1	i	35.1	65.9	i
CC(=O)Nc1ccc(NC(=O)c2ccco2)cc1	i	i	i	22348
CCN(CC(=O)Nc1ccc(NC(C)=O)cc1)C(=O)c1ccc(C(=O)c2ccccc2)cc1	i	i	i	i
Cc1ccc(-n2c(SCc3ccc([N+](=O)[O-])cc3)nc3ccccc3c2=O)cc1	i	i	i	20811
COc1ccc(Cc2nnc(SCC(=O)Nc3ccccc3)[nH]c2=O)cc1	i	i	i	i
COc1cc2c(cc1OC)-c1cc(NC3CCCC3)nc(=O)n1CC2	i	i	?	22438
Cc1nn(Cc2cccc(C(=O)Nc3ccn(Cc4ccccc4F)n3)c2)c(C)c1[N+](=O)[O-]	i	i	i	i
COCCCNC(=O)c1ccc2c(c1)CCN2S(C)(=O)=O	i	i	i	22130
Cc1cc(C(=O)CSc2nc3ccccc3[nH]2)c(C)n1CC1CCCO1 (configuration not stated)	i	i	i	17964
SMILES	BoNT-F LC inh	Anthrax LF inh2	BoNT-A LC inh2	Bead autofluor
CCOC(=O)C1CCCN(C(=O)Cc2c(C(=O)O)[nH]c3ccccc23)C1 (configuration not stated)	i	i	i	23230
CC(O)(CS(=O)(=O)c1cccc(C(F)(F)F)c1)C(=O)Nc1cccc(C(F)(F)F)c1 (configuration not stated)	i	i	i	i
CCOc1cc(C)nc(N2CCC(C(=O)NC3CC3)CC2)n1	i	i	i	i
COc1ccc(CNc2cc(C)nc3ncnn23)c(OC)c1	i	i	i	22962
O=C(O)c1ccc(/C=N/N2CCN(Cc3cccc4ccccc34)CC2)cc1	i	i	i	i
CCNC(=O)C1(C)CCN(C(=O)c2cccs2)C1 (configuration not stated)	i	i	i	i
COc1ccc(NC(=O)C[C@H]2C(=O)N(c3ccccc3)C[C@@H]2CSC)cc1	i	i	i	i
COc1cnc(-c2ccccn2)nc1Sc1ccc(Cl)cc1	i	i	?	21806
COC(=O)c1ccccc1S(=O)(=O)Oc1ccc(-c2ccc(C(=O)O)cc2)cc1	37	i	i	i
O=C1c2ccccc2C(=O)N1CCCc1nc(-c2ccccn2)no1	i	i	i	i
CN(C)CCN1C(=O)C(O)=C(C(=O)c2cc3ccccc3o2)C1c1cccc(Br)c1 (configuration not stated)	i	i	?	22182
Nc1c(C(O)(C(F)(F)F)C(F)(F)F)ccc2ccccc12	i	i	i	17206
Cc1nc(N2CCN(Cc3ccccc3)CC2)nc2c1C(=O)CC(c1ccco1)C2 (configuration not stated)	i	i	i	17519
Cc1ccc(NC(=O)c2cc(S(=O)(=O)N3CCOCC3)cn2C)cc1F	i	i	i	i
CS(=O)(=O)N(CCc1ccccc1)CC(=O)N1CCCCCC1	i	i	i	i
O=C1/C(=C/c2ccc([N+](=O)[O-])cc2)C=C(c2ccccc2)N1c1ccc(O)cc1	i	i	i	22121
COc1ccc(CN2C(=O)C(O)(CC(=O)c3ccc4c(c3)OCO4)c3ccccc32)cc1OC (configuration not stated)	i	i	i	22009
CCOC(=O)c1cc(CC)sc1NC(=O)C1CC1	i	i	i	i
COc1ccc(NC(=O)c2cc(C)nn2-c2ccccc2)cc1	i	i	i	i
C/C(=N\NC(=O)c1cccc(S(=O)(=O)N2CCOCC2)c1)c1ccc(C)cc1	i	i	i	i
COc1ccc(-c2cc3nc(C)c(CCC(=O)NCc4ccco4)c(C)n3n2)c(OC)c1	i	i	i	20470
Cc1cc2cc(CN(CCCO)S(=O)(=O)c3cccc4nsnc34)c(=O)[nH]c2cc1C	i	i	i	22386
Cc1ccc(CNC(=O)CN2C(=O)COc3ccc(C)cc32)cc1	i	i	i	19416
CC1(C(=O)NS(=O)(=O)c2ccc(Cl)cc2)CCN1C(=O)c1ccccc1 (configuration not stated)	i	i	i	i
Cc1ccc(C)n1-c1ccc(N2CCOCC2)nc1	i	i	i	22547
SMILES	BoNT-F LC inh	Anthrax LF inh2	BoNT-A LC inh2	Bead autofluor
COc1ccc(C(=O)NCCCNC(=O)c2ccccn2)cc1Br	i	i	i	i
Nc1cc(S(=O)(=O)Nc2ccccc2Cl)ccc1N1CCCCC1	i	i	i	i
Cc1ccc(-c2noc(-c3ccccc3C(=O)N3CCOCC3)n2)cc1	i	i	i	i
C/C(N)=C(/C#N)C(=O)CSc1nnc(Nc2cccc(C)c2)s1	i	i	i	17498!
Cc1c(C)c2ccc(OCC(=O)N(C)C3CCS(=O)(=O)C3)c(C)c2oc1=O (configuration not stated)	i	i	i	i
O=C(c1ccco1)N1CCCN(C(=O)c2ccco2)CC1	i	i	i	23373
CC1(C)CC(=O)C2=C(C1)N(Cc1ccccc1)C(=O)C2(O)C(F)(F)F (configuration not stated)	i	i	i	i
CCOc1cccc(-c2c(C(=O)N/N=C(\C)c3cccnc3)nnn2-c2nonc2N)c1	i	i	i	i
COc1ccccc1Nc1nnc(C)c(=O)[nH]1	i	i	i	16456
N#CCC1c2ccccc2CCN1C(=O)Nc1cccc(Cl)c1 (configuration not stated)	i	i	i	23621
COc1cc(NC(=O)COc2ccccc2)ccc1NC(=O)c1ccco1	i	i	i	i
COc1ccc(/C=C/CN2CCC(n3nccc3NC(=O)C3CC3)CC2)cc1	i	i	i	i
COc1cccc(NC(C)C(=O)N2CC(C)OC(C)C2)c1 (configuration not stated)	i	i	?	23137
CCCCn1nc2cc(C(=O)NCc3ccco3)ccc2c1OCC	i	i	i	i
CCCNS(=O)(=O)c1ccc(OCC(=O)OC)cc1	i	i	i	24397
CCCc1ccc(OCc2ccc(C(=O)N3CCN(c4ccccn4)CC3)o2)c(OC)c1	i	i	?	23006
COc1ccc2occ(C(=O)c3coc4ccc(O)c(CN(C)C)c34)c2c1	i	i	i	23271
Oc1cccc2ccc(Nc3ccccn3)nc12	i	34	i	i

Screening results as filed in PubChem BioAssay.
